This is a sample that favours compounds with a hit; in the whole collection about 2.2% have one here.
dFosB act-1 – enhances mouse delta FosB homodimer DNA binding | P13346 | purified delta FosB, TAMRA-CDK5 oligo fluorescence polarization; percent of positive-control signal above neutral wells | activation, % at 25 µM | 340,000 compounds, 0.99% hits | AID 493131;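 active = mean activation above about 17%, with every replicate also reaching it, limit read from the data, passing the limit was not always enough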
NLRP3 yeast inh – inhibitors of NALP3 inflammasome in yeast; Yeast reconstituted NLRP3/ASC/caspase-1, beta-gal luminescence, 24 h; inhibition, % at 10 µM; 330,000 compounds, 0.39% hits; AID 2825;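 active = inhibition of 50% or more; inactive = inhibition below 50%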;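 note: plate controls were induced DMSO wells for no effect and uninduced yeast grown without galactose for full effect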
NALP1 yeast inh – NALP1 inhibition; S. cerevisiae NALP1/ASC/caspase-1 growth, X-gal OD620, 72 h; inhibition, % at 10 µM; 280,000 compounds, 0.61% hits; in the data active = inhibition mostly above about 24%, no sharp cut-off; inactive = mostly below about 32%
EBNA-1 inhibitor – blocks EBNA-1 binding to DNA. EBNA-1 DNA binding, fluorescence polarization. inhibition, % at 14.8 µM. 300,000 compounds, 0.34% hits. AID 1950; in the data active = inhibition above about 28%
PolyA inhibitor – yeast polyadenylation inhibition. activity score, % at 12 µM. S. cerevisiae SKY197-pL101 polyadenylation reporter, beta-gal luminescence; efflux-impaired pdr1/pdr3 knockout yeast; score 100 = 6 SD above DMSO. 300,000 compounds, 0.02% hits;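 active = lowest replicate activity score at least 50, where 100 means six control SD above control mean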;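 note: yeast exposed to compound for 9 h at 30 °C; higher score means more reporter readthrough which indicates perturbed polyadenylation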
ZTA counter – counter-screen for EBNA-1 inhibitors: inhibitors of Epstein-Barr virus ZTA; 320,000 compounds, 0.15% hits; ZTA-DNA binding, fluorescence polarization; P03206; inhibition, % at 11 µM; in the data active = inhibition above about 33%
Target sequence (P03206 whole entry, looked up): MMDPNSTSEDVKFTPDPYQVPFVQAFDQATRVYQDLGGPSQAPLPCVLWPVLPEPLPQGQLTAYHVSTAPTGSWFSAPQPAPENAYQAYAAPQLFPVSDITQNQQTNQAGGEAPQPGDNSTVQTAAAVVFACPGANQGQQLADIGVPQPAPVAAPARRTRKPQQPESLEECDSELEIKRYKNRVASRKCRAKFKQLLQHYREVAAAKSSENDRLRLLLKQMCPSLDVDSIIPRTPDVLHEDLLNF
dFosB act-2 – activators of mouse delta FosB homodimer DNA binding; shares compounds with dFosB act-1; purified delta FosB, TAMRA-CDK5 oligo fluorescence polarization; normalised: neutral wells 0, positive control 100; activation, % at 24.9 µM; 2,400 tested, under 10 active; AID 588690;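 active = highest replicate activation at or above 34% and every replicate reaching that threshold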;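 note: higher polarization means more probe DNA bound by delta FosB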
An asterisk follows results filed as active; ? = inconclusive; . = no result given.

SMILES	dFosB act-1	NLRP3 yeast inh	NALP1 yeast inh	EBNA-1 inhibitor	PolyA inhibitor	ZTA counter	dFosB act-2
O=C(c1ccc(Cl)s1)N1CCc2ccccc21	1	28	10	15	-6	-5	.
COc1ccc(CN2CN(S(=O)(=O)c3cccs3)c3nc4ccccc4nc32)cc1	58*	9	-6	20	-9	-15	-3
CCOC(=O)c1sc(N2C(=O)C(O)=C(C(=O)c3ccc(C)o3)C2c2ccc(OC)c(OC)c2)nc1C (configuration not stated)	-7	4	1	5	-11	5	.
Cc1c(NC(=O)c2cc(-n3cnnc3)ccc2Cl)cccc1-c1nc2ccccc2s1	31*	-19	31	0	-3	-6	-1
O=C(O)c1nn(CC(=O)N2CCN(S(=O)(=O)c3ccc(Cl)cc3)CC2)c(=O)c2ccccc12	30*	12	18	3	13	1	4
COc1cc(CCC(=O)Nc2nccs2)cc(OC)c1OC	5	10	17	-10	4	0	.
CCCC(C)Sc1nc2c([nH]1)c(=S)n(C)c(=O)n2C (configuration not stated)	1	.	.	.	.	.	.
O=C(Nc1ccc2c(c1)COC2=O)c1ccc(Cl)c(Cl)c1	38*	23	13	-7	1	-2	6
O=C1Nc2ccccc2O/C1=C\c1c(F)cccc1Cl	25*	37	22	10	-18	6	1
CCOc1ccccc1CNC(=O)CCNC(=O)Cn1ccc2ccccc2c1=O	23*	4	17	5	6	0	2
Cc1cc(NC(=O)CSc2nc(CCC3CCCC3)nc3ccccc23)no1	47*	-7	37	5	5	7	-5
COc1ccc(C(=O)NNC(=O)C(Cc2ccc(O)cc2)NC(=O)c2ccccc2NC(=O)c2ccc(OC)cc2)cc1 (configuration not stated)	60*	-5	31	-6	-4	-20	3
Cc1ccc(CC(=O)NCCN2CCOCC2)cc1	4	-2	1	0	5	-20	.
O=C(NCCCN1CCOCC1)c1cc(S(=O)(=O)N2CCOCC2)ccc1Cl	6	9	.	.	.	.	.
O=C(NCCc1ccc(Cl)cc1)c1cc(-c2ccccn2)nc2ccccc12	0	7	5	5	-9	7	.
COc1ccc(CC(=O)Nc2ccc(-c3noc(-c4ccc(Cl)cc4)n3)cc2)cc1	60*	9	-87	0	7	7	7
Cc1ccc(CNC(=O)CC(C)S(=O)(=O)c2cc3c(cc2C)NC(=O)CO3)cc1 (configuration not stated)	23*	0	2	-8	2	5	3
COc1ccc(N(C(=O)c2snc(C(N)=O)c2N)C(C(=O)NC2CCCC2)c2cccs2)cc1OC (configuration not stated)	37*	-2	6	-9	-14	-14	2
O=C(Nc1ccccc1)c1cnc(-c2ccccc2)nc1-c1ccccc1	48*	13	13	-3	9	-8	3
COc1ccc(C(=O)Nc2ccc(NC(=O)c3cccs3)cn2)cc1	33*	19	-1	15	6	15	2
Cc1ccc(NC(=O)C(C)OC(=O)Cn2[nH]c(=O)c3ccccc3c2=O)cc1 (configuration not stated)	-11	-5	.	-3	-4	-8	.
O=C(/C=C/Nc1ccc(Br)cn1)c1cccc(OC(F)F)c1	1	14	.	.	.	-1	.
CC(=O)Nc1ccc(NC(=O)c2cc(-c3ccc(C)c(C)c3O)n[nH]2)cc1	68*	12	12	-9	-4	0	0
C/C(=N\NC(=O)c1ccncc1)c1cccc(NC(=O)c2ccc(C(C)(C)C)cc2)c1	-12	12	20	-13	-1	5	.
Cc1ccc(CNC(=O)CSc2nnc3c(n2)[nH]c2ccccc23)cc1	28*	-5	15	-5	3	-11	7
SMILES	dFosB act-1	NLRP3 yeast inh	NALP1 yeast inh	EBNA-1 inhibitor	PolyA inhibitor	ZTA counter	dFosB act-2
O=C(CSc1nnc(-c2n[nH]c3ccccc23)n1-c1ccccc1)Nc1cccc(Cl)c1	25*	14	22	-7	6	-9	8
CC(C)c1ccc(O)c(NC(=S)NC(=O)c2ccc3c(c2)OCO3)c1	-3	28	4	-1	-48	-15	.
O=C(CCc1ccccc1)NNC(=O)c1ccncc1	1	19	.	.	.	.	.
COc1ccc(NCc2cc(=O)oc3cc(NC(C)=O)ccc23)cc1	5	21	24	-7	3	-12	.
Cc1cccc(NC(=O)Cn2cc(C(=O)C3CC3)c3ccccc32)c1C	21*	25	4	-4	0	-6	2
C/C(=N\NC(=O)COc1ccccc1[N+](=O)[O-])c1cccc(NC(=O)c2ccncc2)c1	21*	16	3	-6	-4	-12	3
COc1ccc(C(=O)N/N=C/c2cn[nH]c2-c2ccc(OC)cc2OC)cc1	17*	3	19	3	12	-13	4
C#CCOCCOCCOCCNc1nc(N2CCN(C(=O)C([C@@H](C)O)n3cc([C@@H](N)CCCCN)nn3)CC2)nc(N2CCN(C(=O)[C@H](CO)n3cc([C@@H](N)C(C)C)nn3)CC2)n1 (some centres not stated)	31*	20	.	.	.	.	1
O=C(Nc1cccc(N=Cc2cc(Cl)cc(Br)c2O)c1)c1ccco1	0	4	12	-2	-23	-8	.
COC(=O)c1ccc(CNC(=O)c2ccc(S(=O)(=O)N3CCCC(C)C3)cc2)cc1 (configuration not stated)	?	7	.	.	.	-12	.
COc1ccc(-c2nc(CS(=O)(=O)CC(=O)Nc3ccc(Cl)cc3)c(C)o2)cc1	45*	10	17	-11	1	-5	2
COc1ccccc1N1CCN(C(C)C(=O)Nc2ccc(S(=O)(=O)N3CCOCC3)cc2)CC1 (configuration not stated)	-5	-3	26	-4	-2	-9	.
Cc1ccccc1C#N	4	12	.	.	.	-11	.
CN(Cc1cnn(Cc2ccccc2)c1)C(=O)CN=C1NS(=O)(=O)c2ccccc21	2	-2	.	.	.	-12	.
